# Values joined by “and” are separate entries in the source; they are usually repeats but may differ in a detail not shown here. Identical values can stand only once. Hit rate of the full screen: of about 340,000 compounds, about 1,000 (0.29%) were called active. Not all results are given here. Results with a measured potency or affinity are listed apart. A number with no mark means an inactive call. Cut-off read from the data, not from the text of the source: inconclusive = inhibition above about 29% without an active follow-up result; inactive = below that.
# Molecular target: Genome polyprotein (Dengue virus type 2 (strain 16681-PDK53)) (UniProt P29991)
# Test: Dengue-2 NS5 methyltransferase inhibitors, primary screen, biochemical, confirmation dose response (AID 588689)
# Details: Dengue-2 NS5 methyltransferase capping enzyme assay, at 25 µM, hits give high values
row,SMILES,inhibition
1,Cc1ccc(OCC(=O)N[C@@H](C)c2nnc3ccccn23)cc1C,-6.18%
2,O=C(COC(=O)c1cccc(F)c1)Nc1cccc(S(=O)(=O)N2CCOCC2)c1,-5.49%
3,COc1ccc(NC(=O)C2CCC(CNc3c(N4CCC(C)CC4)c(=O)c3=O)CC2)cc1OC (stereo not drawn),-6.26% and 8.76%
4,COc1ccc(C(=O)NNc2ccccc2)cc1,4.46%
5,O=C(NNc1ccccc1)c1ccccc1,-0.81%
6,Cn1c(=O)[nH]c(=O)c2c1nc(N1CCOCC1)n2CCN1CCOCC1,1.62%
7,COc1cc(C(=O)Nc2scc(-c3ccccc3)c2C(=O)O)cc(OC)c1OC,14.7%
8,O=C(Nc1scc(-c2cccs2)c1C(=O)O)c1cccs1,22.9%
9,COc1ccc(-c2csc(NC(=O)c3ccccc3F)c2C(=O)O)cc1,11.1%
10,COc1ccc(-c2csc(NC(=O)c3cccs3)c2C(=O)O)cc1OC,-3.65%
11,COc1cc(C(=O)Nc2scc(-c3ccc(C)cc3)c2C(=O)O)cc(OC)c1OC,3.47%
12,Cc1ccccc1C(=O)Nc1scc(-c2ccc(Br)cc2)c1C(=O)O,22.5%
13,Cc1ccc(Cn2ccc(NC(=O)c3cc(-c4ccc(Cl)cc4)on3)n2)cc1,-1.39%
14,Oc1ccccc1C1OCC2(CO1)COC(c1ccccc1O)OC2 (stereo not drawn),1.95%
15,COc1cccc(-c2c(-c3cc(OC)cc(OC)c3)n(C)c3ccc(-c4ccc(OC)nc4)cc23)c1,2.45%
16,COC(=O)[C@@H](NC(=O)/C=C/c1ccc(OC)cc1)C(C)C,-9.35%
17,COc1ccc(NC(=O)N(C)C[C@@H]2OCc3cn(nn3)CCCC(=O)N([C@H](C)CO)C[C@H]2C)cc1,-1.7%
18,COc1ccccc1CNC(=O)CN(CCc1ccccc1)S(C)(=O)=O,-7.36%
19,COc1ccc(NS(=O)(=O)c2cc(NC(=O)c3sccc3C)ccc2N2CCOCC2)cc1,0.57%
20,CC(=O)c1ccc(N2CCN(S(=O)(=O)c3c(C(=O)N4CCCCC4)c(C)n(C)c3C)CC2)cc1,-2.71%
21,Fc1cccc(Cl)c1CN1CCN(c2nc3ccccc3s2)CC1,-4.55%
22,CCn1c(/C=N/c2nc3ccccc3n2C)nc2ccccc21,-0.7%
23,COc1ccc(O)c(/C=N/c2nc3ccccc3n2C)c1,3.47%
24,Cc1csc2c(=O)n3c(nc12)CCCCC3,-3.21%

row,SMILES,inhibition
1,CCN1C(=O)N/C(=C/c2ccc(Sc3ccc(C)cc3)o2)C1=O,-2.74%
2,Cc1ccc(Sc2ccc(/C=C3/C(=O)NN(c4ccccc4)C3=O)o2)cc1,-2.65%
3,O=C(COC(=O)/C=C/c1ccco1)NC1CCCCC1,-4.04%
4,CC(=O)Nc1ccc(C(=O)CSc2nnc(-c3ccccc3F)n2CCc2ccccc2)cc1,-4.64%
5,C[C@@H](C[C@@H](O)[C@H](O)C(C)(C)O)[C@@H]1CC[C@]2(C)C3=CC[C@H]4C(C)(C)C(=O)CC[C@]4(C)[C@H]3CC[C@@]12C,-3.21%
6,O=C(COC(=O)c1cc(Br)ccc1O)NNC(=O)c1cccs1,0%
7,Nc1nc(SCc2ccccc2)c2[nH]cnc2n1,-9.52%
8,CNc1ncnc(Sc2nc(N)nc3nc[nH]c23)c1[N+](=O)[O-],-30.9%
9,CC(C)C(NS(=O)(=O)c1cccc(C(F)(F)F)c1)C(=O)N1CCc2ccccc2C1 (stereo not drawn),-4.98%
10,CCn1c(SCC(=O)NNC(=O)c2ccc(C)cc2)nnc1C(C)C,7.12%
11,Nc1ccc(N2CCCCC2)cc1N1CCCCC1,25.7%
12,Nc1ccc(N2CCOCC2)c2nonc12,45.2%
13,O=C1C2CCCN2C(=S)N1c1ccccc1 (stereo not drawn),-3.27%
14,COc1ccccc1-c1cc(N)n[nH]1,2.4%
15,COc1cccc(N2C(=O)/C(=C\c3cccs3)NC2=S)c1,-5.28%
16,COc1ccc(N2C(=O)NC(=O)C2=O)cc1,-2.2%
17,CC1=CN2C(=N)/C(=C/c3ccc([N+](=O)[O-])o3)C(=O)N=C2S1,-58.2%
18,CC1CC(C)CN(C(=O)/C=C/c2ccc([N+](=O)[O-])s2)C1 (stereo not drawn),-5.44%
19,Cc1ccc(/C=C2\C(=O)NC(=O)N2C)o1,23.3%
20,Cc1cc(C)cc(N=Cc2ccc([N+](=O)[O-])s2)c1,4.37%
21,COc1cccc(NCc2ccc([N+](=O)[O-])s2)c1,-8.01%
22,COc1ccc(NC(C)C(=O)N/N=C/c2ccc([N+](=O)[O-])s2)cc1 (stereo not drawn),-5.18%
23,Cc1cc(-c2ccc(S(=O)(=O)NCc3ccc(F)cc3)cc2)on1,-4.39%
24,O=C(Cc1ccc(Br)cc1)N/N=C/c1cccnc1,1.95%

# From PubChem BioAssay AID588689 (Southern Research Specialized Biocontainment Screening …, 2011)
